Experimental data from PubChem BioAssay (NCATS).
Results filed as inconclusive are left out. Where a call stands in place of a potency, no number is given. Active and inactive are the calls of the source. The call rests on the fitted dose curve; in most records, active means well fitted inhibition curve with a large enough effect; inconclusive means small, poorly fitted or top-dose-only effect; inactive means flat fitted curve, though single readings scatter.

target: Calcium and integrin-binding protein 1 (Homo sapiens) (UniProt Q99828); experiment: Primary qHTS for Identification of Calcium Integrin Binding Protein 1 (CIB1) Competitor (AID 1508620); settings: CIB1-GST / FITC-alphaIIb peptide fluorescence polarization; series mostly up to 57.7 µM;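 further: GST tagged CIB1 binding a fluorescein labelled alphaIIb integrin peptide tracer; top concentration of the series differs between compounds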
Sequence (Q99828 whole entry, looked up): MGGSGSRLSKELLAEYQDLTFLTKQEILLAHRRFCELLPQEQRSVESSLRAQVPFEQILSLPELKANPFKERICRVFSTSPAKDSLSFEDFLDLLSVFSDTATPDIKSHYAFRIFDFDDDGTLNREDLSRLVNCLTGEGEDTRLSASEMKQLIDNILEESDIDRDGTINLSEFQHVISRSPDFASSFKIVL
Summary of the method: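 Fluorescence polarization competition: GST-tagged CIB1 (1 uM final) preincubated with compound 15 min at room temperature, then FITC-labelled alphaIIb peptide (100 nM final) added. After 15 min at room temperature, polarization read at Ex 480/Em 540.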

| Compound | Potency |
| --- | --- |
| OC[C@H]1O[C@@H](OCCc2ccccc2)[C@H](O)[C@@H](O)[C@@H]1O | inactive |
| CCC(C)C(=O)OC[C@H]1O[C@H](O[C@H]2O[C@H](CO)[C@@H](O)[C@H](O)[C@H]2O)[C@H](O)[C@@H](O)[C@@H]1O (some centres undefined) | inactive |
| COc1cc(/C=C/CO[C@@H]2O[C@H](CO)[C@@H](O)[C@H](O)[C@H]2O)cc(OC)c1O[C@@H]1O[C@H](CO)[C@@H](O)[C@H](O)[C@H]1O | inactive |
| COc1cc2c(cc1O)C(c1ccc(O)cc1)C(C)C(C)C2 (centres undefined) | inactive |
| COc1cc(/C=C/C(=O)O)ccc1O[C@@H]1O[C@H](CO)[C@@H](O)[C@H](O)[C@H]1O[C@@H]1OC[C@](O)(CO)[C@H]1O | inactive |
| CC1=C[C@H](O)[C@H]2C(C)(C)CCC[C@]2(C)[C@@]1(O)CO | inactive |
| COc1c(O[C@@H]2O[C@H](CO)[C@@H](O)[C@H](O)[C@H]2O)c(CCC(=O)O)cc2ccoc12 | inactive |
| CC1=C2CC3C(CCC3(C)O)C(C)(O)CC2OC1=O (centres undefined) | inactive |
| CC(C)=CC[C@H]1O[C@]2(O)C([C@H]3CCC4[C@@]5(C)CC[C@H](O[C@@H]6O[C@H](CO)[C@H](O)[C@H](O[C@@H]7O[C@H](CO)[C@@H](O)[C@H](O)[C@H]7O)[C@H]6O[C@@H]6O[C@@H](C)[C@H](O)[C@@H](O)[C@H]6O)C(C)(C)C5CC[C@@]4(C)[C@]3(C)[C@H]2O)[C@@]1(C)O (some centres undefined) | inactive |
| C=C1C[C@]23C[C@@]1(O)CC[C@H]2[C@@]12C=C[C@H](O)[C@@](C)(C(=O)O1)[C@H]2[C@@H]3C(=O)O | inactive |
| O=C(/C=C/c1ccc(O)cc1)OC[C@@]1(O)C=C[C@@H]2C(C(=O)O)=CO[C@@H](O[C@@H]3O[C@H](CO)[C@@H](O)[C@H](O)[C@H]3O)[C@@H]21 | inactive |
| C/C(=C\CO)CC/C=C(\C)C(=O)O[C@@H]1O[C@H](CO)[C@@H](O)[C@H](O)[C@H]1O | inactive |
| C[C@@H]1O[C@@H](O[C@@H]2[C@@H](O)[C@H](O[C@H]3[C@H](O[C@H]4CC[C@@]5(C)C(CC[C@]6(C)C5CC=C5[C@@H]7CC(C)(C)CC[C@]7(C(=O)O[C@@H]7O[C@H](CO)[C@@H](O)[C@H](O)[C@H]7O)CC[C@]56C)C4(C)C)O[C@H](C(=O)O)[C@@H](O)[C@@H]3O)OC[C@H]2O)[C@H](O)[C@H](O)[C@H]1O (some centres undefined) | inactive |
| C=C1[C@H]2CCC3[C@]4(C)CCC[C@@](C)(C(=O)O)C4CC[C@]3(C2)[C@H]1OC(C)=O (some centres undefined) | inactive |
| CC(=O)O[C@@H](C[C@@H]1C=C(C)C(=O)O1)[C@H](C)[C@H]1CCC2[C@@]3(C)CC[C@H](O[C@@H]4O[C@H](CO)[C@@H](O)[C@H](O)[C@H]4O[C@@H]4O[C@@H](C)[C@H](O)[C@@H](O)[C@H]4O)C(C)(C)C3CC[C@@]2(C)[C@@]12COC(=O)C2 (some centres undefined) | inactive |
| CC1(C)CC[C@]2(C(=O)O[C@@H]3O[C@H](CO[C@@H]4O[C@H](CO)[C@@H](O)[C@H](O)[C@H]4O)[C@@H](O)[C@H](O[C@@H]4O[C@H](CO)[C@@H](O)[C@H](O)[C@H]4O)[C@H]3O)[C@H](O)C[C@]3(C)C(=CCC4[C@@]5(C)CC[C@H](O[C@@H]6OC[C@@H](O)[C@H](O)[C@H]6O)[C@@](C)(C(=O)O)C5CC[C@]43C)[C@@H]2C1 (some centres undefined) | inactive |
| O=C(O)/C=C/c1ccc(O[C@@H]2O[C@H](CO)[C@@H](O)[C@H](O)[C@H]2O)cc1 | inactive |
| CCc1cc(CC[C@]2(C3CCCC3)CC(O)=C(Cc3nc4nc(C)cc(C)n4n3)C(=O)O2)cc(CC)n1 | inactive |
| C=C(C)C(O)COc1ccc(CC(=O)O)cc1 (centres undefined) | inactive |
| CC(=O)OC/C(=C/C(=O)O)CC[C@@H]1C(C)=CC(=O)[C@@H]2C(C)(C)CCC[C@@]12C | inactive |
| CC1=C(CO)CC(C(C)C2CCC3C4CC=C5CC(OC6OC(COC7OC(CO)C(O)C(O)C7O)C(O)C(O)C6O)CC(O)C5(C)C4CCC23C)OC1=O (centres undefined) | inactive |
| C=C1CCC2[C@](C)(CCC[C@]2(C)C(=O)O)[C@H]1CC/C(C)=C/C(=O)OC (some centres undefined) | inactive |
| CC1(C)C(=O)CCC2(C)C1C(O)C=C1COC(=O)C12O (centres undefined) | inactive |
| COC(=O)C[C@@H]1C(C(=O)O)=CO[C@@H](O[C@@H]2O[C@H](CO)[C@@H](O)[C@H](O)[C@H]2O)/C1=C\COC(=O)/C=C/c1ccc(O)c(OC)c1 | inactive |
| C[C@H]1[C@H](C)C[C@@H](C(=O)O)C2CC[C@]3(C)C(=CC[C@@H]4[C@@]5(C)CC[C@H](O)C(C)(C)[C@@H]5CC[C@]43C)[C@@H]21 (some centres undefined) | inactive |
| H-DPPDPDRFYGMM-NH2 | inactive |

tested on: not listed separately; experiment: Primary qHTS for inhibitors of nuclear receptor binding SET domain protein 2 (NSD2) in an isogenic RCH-ACV NSD2 p.E1099K mutant (9B) (AID 1645876); settings: RCH-ACV (leukaemia line) NSD2 E1099K (9B) viability, CellTiter-Glo, 72 h; series mostly up to 44.9 µM; further: nearly all actives have a fitted effect of over 70% in size; further: potency means the concentration at half of the fitted maximal effect

| Compound | Potency | activity change, negative = viability loss |
| --- | --- | --- |
| C[C@@H]1CC[C@]2(C(=O)O)CC[C@]3(C)C(=CCC4[C@@]5(C)C[C@@H](O)[C@H](O)[C@@](C)(CO)C5CC[C@]43C)C2[C@H]1C (some centres undefined) | inactive | – |
| C[C@@H](CC[C@@H]1[C@@]2(C)CCCC(C)(C)C2CC[C@@]1(C)O)CC(=O)O (some centres undefined) | inactive | – |
| C=CC(C)(O)CC/C=C(\C)C1CC=C(C)C(=O)O1 (centres undefined) | inactive | – |
| C[C@H]1CC[C@@]2(OC1)O[C@H]1CC3C4CC[C@H]5C[C@@H](O)CC[C@]5(C)C4CC(=O)[C@]3(C)[C@H]1[C@@H]2C (some centres undefined) | inactive | – |
| COc1cc(O)c2c(c1)C1(OC2=O)C(C)=CC(=O)C1O (centres undefined) | inactive | – |
| OC[C@H]1O[C@@H](OCc2ccccc2)[C@H](O)[C@@H](O)[C@@H]1O | inactive | – |
| C[C@@H]1CCC2C(C)(C)[C@H](O)[C@H](O)C[C@]2(C)[C@@]12Cc1c(O)cc3c(c1O2)CN(CCCC(=O)O)C3=O (some centres undefined) | inactive | – |
| COC(=O)C(CC1(O)c2ccccc2N2C(=O)C(C)(C)N(O)C21)n1cnc2ccccc2c1=O (centres undefined) | inactive | – |
| Cc1cc(-n2c(=O)[nH]c(=O)n(C)c2=O)ccc1Oc1ccc(SC(F)(F)F)cc1 | inactive | – |
| CC(=O)O[C@@H]1[C@@H](O)[C@H](C)O[C@@H](O[C@H]2[C@@H]3C=CO[C@@H](O[C@@H]4O[C@H](CO)[C@@H](O)[C@H](O)[C@H]4OC(C)=O)[C@@H]3[C@@]3(CO)O[C@@H]23)[C@@H]1OC(=O)/C=C/c1ccc(O)cc1 | inactive | – |
| CC(=O)OC1CC2(C)C(CCC(C)C23Cc2c(O)cc4c(c2O3)CNC4=O)C(C)(C)C1O (centres undefined) | inactive | – |
| CC1(C)CC[C@]2(C(=O)O[C@@H]3O[C@H](CO)[C@@H](O)[C@H](O)[C@H]3O)CC[C@]3(C)C(=CCC4[C@@]5(C)C[C@H](O)[C@H](O[C@@H]6OC[C@@H](O)[C@H](O)[C@H]6O)[C@@](C)(CO)C5CC[C@]43C)C2C1 (some centres undefined) | – | 1.45% [at 9.23 µM] (inactive) |
| OC[C@H]1O[C@@H](OCCc2ccccc2)[C@H](O)[C@@H](O)[C@@H]1O | inactive | – |
| CCC(C)C(=O)OC[C@H]1O[C@H](O[C@H]2O[C@H](CO)[C@@H](O)[C@H](O)[C@H]2O)[C@H](O)[C@@H](O)[C@@H]1O (some centres undefined) | inactive | – |
| COc1cc(/C=C/CO[C@@H]2O[C@H](CO)[C@@H](O)[C@H](O)[C@H]2O)cc(OC)c1O[C@@H]1O[C@H](CO)[C@@H](O)[C@H](O)[C@H]1O | inactive | – |
| COc1cc2c(cc1O)C(c1ccc(O)cc1)C(C)C(C)C2 (centres undefined) | 25.8 µM (active) | – |
| COc1cc(/C=C/C(=O)O)ccc1O[C@@H]1O[C@H](CO)[C@@H](O)[C@H](O)[C@H]1O[C@@H]1OC[C@](O)(CO)[C@H]1O | inactive | – |
| CC1=C[C@H](O)[C@H]2C(C)(C)CCC[C@]2(C)[C@@]1(O)CO | inactive | – |
| COc1c(O[C@@H]2O[C@H](CO)[C@@H](O)[C@H](O)[C@H]2O)c(CCC(=O)O)cc2ccoc12 | inactive | – |
| CC1=C2CC3C(CCC3(C)O)C(C)(O)CC2OC1=O (centres undefined) | inactive | – |
| CC(C)=CC[C@H]1O[C@]2(O)C([C@H]3CCC4[C@@]5(C)CC[C@H](O[C@@H]6O[C@H](CO)[C@H](O)[C@H](O[C@@H]7O[C@H](CO)[C@@H](O)[C@H](O)[C@H]7O)[C@H]6O[C@@H]6O[C@@H](C)[C@H](O)[C@@H](O)[C@H]6O)C(C)(C)C5CC[C@@]4(C)[C@]3(C)[C@H]2O)[C@@]1(C)O (some centres undefined) | – | -8.31% [at 9.23 µM] (inactive) |
| C=C1C[C@]23C[C@@]1(O)CC[C@H]2[C@@]12C=C[C@H](O)[C@@](C)(C(=O)O1)[C@H]2[C@@H]3C(=O)O | inactive | – |
| O=C(/C=C/c1ccc(O)cc1)OC[C@@]1(O)C=C[C@@H]2C(C(=O)O)=CO[C@@H](O[C@@H]3O[C@H](CO)[C@@H](O)[C@H](O)[C@H]3O)[C@@H]21 | inactive | – |
| C/C(=C\CO)CC/C=C(\C)C(=O)O[C@@H]1O[C@H](CO)[C@@H](O)[C@H](O)[C@H]1O | inactive | – |
| C[C@@H]1O[C@@H](O[C@@H]2[C@@H](O)[C@H](O[C@H]3[C@H](O[C@H]4CC[C@@]5(C)C(CC[C@]6(C)C5CC=C5[C@@H]7CC(C)(C)CC[C@]7(C(=O)O[C@@H]7O[C@H](CO)[C@@H](O)[C@H](O)[C@H]7O)CC[C@]56C)C4(C)C)O[C@H](C(=O)O)[C@@H](O)[C@@H]3O)OC[C@H]2O)[C@H](O)[C@H](O)[C@H]1O (some centres undefined) | – | 2.27% [at 9.23 µM] (inactive) |
| C=C1[C@H]2CCC3[C@]4(C)CCC[C@@](C)(C(=O)O)C4CC[C@]3(C2)[C@H]1OC(C)=O (some centres undefined) | inactive | – |
| CC(=O)O[C@@H](C[C@@H]1C=C(C)C(=O)O1)[C@H](C)[C@H]1CCC2[C@@]3(C)CC[C@H](O[C@@H]4O[C@H](CO)[C@@H](O)[C@H](O)[C@H]4O[C@@H]4O[C@@H](C)[C@H](O)[C@@H](O)[C@H]4O)C(C)(C)C3CC[C@@]2(C)[C@@]12COC(=O)C2 (some centres undefined) | – | -3.49% [at 9.23 µM] (inactive) |
| CC1(C)CC[C@]2(C(=O)O[C@@H]3O[C@H](CO[C@@H]4O[C@H](CO)[C@@H](O)[C@H](O)[C@H]4O)[C@@H](O)[C@H](O[C@@H]4O[C@H](CO)[C@@H](O)[C@H](O)[C@H]4O)[C@H]3O)[C@H](O)C[C@]3(C)C(=CCC4[C@@]5(C)CC[C@H](O[C@@H]6OC[C@@H](O)[C@H](O)[C@H]6O)[C@@](C)(C(=O)O)C5CC[C@]43C)[C@@H]2C1 (some centres undefined) | – | -2.24% [at 9.23 µM] (inactive) |
